S2 tox: cell viability loss in ATXN counter-screen; hit rate 0.49% among 400,000; AID 651635; S2 cells (HEK-293 line with an ATXN2-luciferase reporter) viability, CellTiter-Fluor protease fluorescence, 24 h; Potency, µM (top dose mostly 56.7 µM), most hits filed as cytotoxic; note: nearly all actives have a fitted effect of over 40% in size
TGFb inhibitor: TGF-b pathway inhibition; HepG2 CAGA-GFP TGF-b/SMAD3 reporter, GFP fluorescence, 18 h; TGF-beta stimulated, 500 pg/mL final; hit rate 1.2% among 410,000; Potency, µM (top dose mostly 46.1 µM), inactives show top-dose activity, negative = inhibition, hits mostly inhibitors; AID 588855; note: % is set by controls: 0 for no effect and ±100 for the full control effect; nearly all actives have a fitted effect of over 65% in size
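HEPG2 CAGA-GFP cells (1000/well, DMEM with 1% FBS) were pre-incubated 2 h at 37 degrees C, given compound by pin tool, then stimulated with TGF-beta at 500 pg/mL final for 18 h before per-cell GFP fluorescence imaging.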
ATXN2 expr inh: reduces ATXN2 reporter expression in HEK-293 cells | hit rate 0.72% among 360,000 | HEK-293 ATXN2-luciferase reporter, luminescence, 24 h | Potency, µM (doses to about 57 µM), without a hit: at the highest dose activity change, negative = inhibition, most hits filed as inhibitors; note: % is set by controls: 0 for no effect and ±100 for the full control effect; nearly all actives have a fitted effect of over 55% in size
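qHTS (up to 57 uM final) was run with 24 h compound exposure of reporter cells at 37 °C. Each well was multiplexed: SteadyGlo luminescence measured ATXN2-luciferase expression after a fluorogenic Gly-Phe-AFC viability readout (25 uM final).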
HT1080-NT tox: kills 2HG-producing HT-1080-NT fibrosarcoma cells; hit rate 1.6% among 360,000; AID 686970; Potency, µM (titrated, usually from 46.1 µM), inactives show top-dose activity, negative = less viability, actives largely listed as cytotoxic; HT-1080-NT fibrosarcoma viability, CellTiter-Glo ATP luminescence, 48 h;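 note: NT is the 2HG producing partner of a matched IDH1 knockdown line; 0% = DMSO-treated cells and -100% = media-only wells without cells; nearly all actives have a fitted effect of over 55% in size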
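Viability of the 2HG-overproducing fibrosarcoma line after 48 hours of compound exposure at 37 degrees C was determined by luminescence with CellTiter-Glo, and concentration-effect curves were then fitted and categorized.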
HepG2 tox-1: HepG2 cytotoxicity, counter-screen for TGF-b inhibitors | HepG2 CAGA-GFP viability, ATP luminescence, 18 h | Potency, µM (series often up to 46.1 µM), without a hit: at the highest dose activity change, negative = cytotoxicity, most hits filed as cytotoxic | hit rate 0.76% among 410,000 | AID 588856
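HepG2 CAGA-GFP cells (1000/well, DMEM with 1% FBS) received compound, then TGF-beta at 500 pg/mL final, and were incubated 18 hours at 37 degrees C. Viability was read by CellTiter-Glo luminescence. Media-only wells were set as complete cell-killing and DMSO as no toxicity.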
HT1080 IDH1KD tx: HT-1080 IDH1 knockdown cell toxicity (counter line). HT-1080 IDH1 knockdown viability, ATP luminescence, 48 h. hit rate 2% among 360,000. Potency, µM (top dose mostly 46.1 µM), inactives show top-dose activity, negative = toxicity, usual class: cytotoxic;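 note: 0% = DMSO wells and -100% = cell-free medium wells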
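IDH1KD HT-1080 cells, 750/well, RPMI + 5% FBS; compound pinned after 2 h settling; 48 h, 37 °C; CellTiter-Glo luminescence; % activity normalised to DMSO and no-cell wells; curves fitted, classed by r2 and efficacy.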
TGFb CAGA inh: confirmation of TGF-b signaling inhibitors in HepG2 reporter cells; hit rate 63% among 1,600; AID 720534; HepG2 CAGA-GFP TGF-b reporter, GFP fluorescence, 18 h; cells stimulated with TGF-beta, 500 pg/mL; Potency, µM (doses to about 46.1 µM), inactives show at the highest dose activity, negative = inhibition, hits mostly inhibitors; shares compounds with TGFb inhibitor; note: % is set by controls: 0 for no effect and ±100 for the full control effect; nearly all actives have a fitted effect of over 65% in size
HepG2 tox-2: HepG2 cytotoxicity, TGF-b inhibitor counterscreen | shares compounds with TGFb inhibitor | HepG2 CAGA-GFP viability, ATP luminescence, 18 h; cells stimulated with TGF-beta, 500 pg/mL | Potency, µM (doses to about 46.1 µM), for inactives: at the highest dose activity, negative = cytotoxicity, hits mostly inhibitors | hit rate 27% among 1,600; note: % is set by controls: 0 for no effect and ±100 for the full control effect; nearly all actives have a fitted effect of over 70% in size
TGFb CCL64 inh: orthogonal confirmation of TGF-b inhibitors in CCL64 cells. shares compounds with TGFb inhibitor. CCL64 CAGA-GFP reporter, TGF-b stimulated, GFP fluorescence, 18 h. Potency, µM (series often up to 46.1 µM), without a hit: at the highest dose activity, negative = inhibition, most hits filed as inhibitors. hit rate 41% among 1,600; note: nearly all actives have a fitted effect of over 65% in size
COP TGFb inh: TGF-b inhibition validated with COP promoter; shares compounds with TGFb inhibitor; Potency, µM (titrated, usually from 46.1 µM), without a hit: at the top dose activity, negative = inhibition, actives largely listed as inhibitors; hit rate 3% among 1,600; AID 720537; HepG2 COP-GFP TGF-b reporter, GFP fluorescence, 18 h; cells stimulated by added recombinant TGF-beta; note: nearly all actives have a fitted effect of over 70% in size
* = called active by the depositor; i = inactive; u = inconclusive; x = no result given. Sampled rows, rich in hits. Any-hit rate of the full collection: about 3.8%. Calls come from the whole dose curve; as a rule, active = well fitted curve in the direction sought with a large enough effect; inconclusive = small, poorly fitted or top-dose-only effect, or another doubt; inactive = no such curve, though single readings can be large; an effect the other way counts as inactive or inconclusive. Potency is the fitted concentration of half-maximal effect.

SMILES | S2 tox | TGFb inhibitor | ATXN2 expr inh | HT1080-NT tox | HepG2 tox-1 | HT1080 IDH1KD tx | TGFb CAGA inh | HepG2 tox-2 | TGFb CCL64 inh | COP TGFb inh
O=S(=O)(Nc1cccc2ncccc12)c1cccs1 | u | 6.3µM* | 3.2µM* | -8% | -41% | u | 15µM* | u | 6.5µM* | 40%
O=C(NNc1ncc(C(F)(F)F)cc1Cl)c1ccc(Cl)c(Cl)c1 | i | -14% | 1% | 5% | -6% | -10% | x | x | x | x
Cc1c(N)cccc1C(F)(F)F | i | x | 22% | x | x | x | x | x | x | x
Cc1ccc(NC(=O)c2cc3c([nH]c2=O)CC(C)(C)CC3=O)cc1 | x | u | x | x | -46% | x | x | x | x | x
CCN(CC)S(=O)(=O)c1ccc(C(=O)Nc2nnc(COC)o2)cc1 | i | 10% | 19% | -9% | -4% | -3% | x | x | x | x
CC1CCc2nc(-c3cc4ccc(O)cc4oc3=O)sc2C1 (stereo not given) | x | 170% | x | x | -6% | x | x | x | x | x
CCCCCCN1C[C@H](n2cc(-c3ccc(F)cc3)nn2)[C@@H](O)C[C@@H]1c1ccc(Cl)cc1 | x | 7.1µM* | 32µM* | u | 11µM* | u | 21µM* | u | 18µM* | u
OCc1ccc(O)c2ncccc12 | i | 13µM* | u | u | -18% | u | 6.5µM* | u | u | 15%
CC(=O)O[C@@]12CO[C@@H]1C[C@H](O)[C@@]1(C)C(=O)[C@H](O)C3=C(C)[C@@H](OC(=O)C(O)[C@@H](NC(=O)OC(C)(C)C)c4ccccc4)C[C@@](O)([C@@H](OC(=O)c4ccccc4)[C@H]21)C3(C)C (stereo not given in full) | x | -22% | x | x | -14% | x | x | x | x | x
O=S(=O)(/C(=C\c1ccc(C(F)(F)F)cc1)c1nc2ccccc2[nH]1)c1ccccc1 | 7.1µM* | 4.5µM* | 5µM* | 1.8µM* | 18µM* | 1.5µM* | 2.9µM* | 2.6µM* | 3.3µM* | u
O=C(NC(Nc1nc2ccc([N+](=O)[O-])cc2s1)(C(F)(F)F)C(F)(F)F)c1cccnc1 | u | 3.2µM* | u | 9.2µM* | -31% | 13µM* | 4.1µM* | 1.6µM* | 5.8µM* | 87%
COc1ccc(OC)c(NC(=O)c2nc(S(=O)(=O)Cc3ccccc3)ncc2Cl)c1 | 18µM* | 3.5µM* | -25% | 4.6µM* | 7.9µM* | 3.7µM* | 4.6µM* | 6.5µM* | 3.7µM* | 10µM*
CCc1ccc(CN(C)C(=O)c2cc(COc3cccc4cnccc34)on2)cc1 | i | 10µM* | x | u | -38% | 15µM* | u | u | u | 29%
O=S(=O)(CC(CN1CCCCC1)N1CCCCC1)c1ccccc1 (stereo not given) | x | 10µM* | x | u | 18µM* | u | 13µM* | 18µM* | 4.6µM* | u
O=S(=O)(c1ccccc1)N1N=C(c2cccs2)CC1c1cccc(O)c1 (stereo not given) | i | -29% | 3% | -18% | -11% | -10% | x | x | x | x
CCOc1ccc2c(c1)C(C)=CC(C)(C)N2S(=O)(=O)c1ccc(F)cc1 | i | u | -8% | u | -30% | u | x | x | x | x
CCCCCCC[C@@H](C/C=C/CCC(=O)N(C)C/C(=C/Cl)C/C(=C\C(=O)N1CC(OC)=CC1=O)OC)OC | 22µM* | 0.71µM* | u | 5.8µM* | -70% | 9.2µM* | 0.73µM* | u | 7.3µM* | -3%
CN(C)CCC=C1c2ccccc2C=Cc2ccccc21 | u | 5% | u | u | -22% | u | x | x | x | x
CC(C)(C)n1ncc2c(=O)n(Cc3ccc(Cl)cc3C(F)(F)F)cnc21 | x | -2% | x | x | -20% | x | x | x | x | x
O=C(O)c1cc(-c2ccc(-c3c(-c4ccc5c(c4)OCO5)noc3-c3ccsc3)cc2)nc2ccccc12 | i | u | 36% | 15% | -23% | -5% | 16µM* | u | 18µM* | 71%
Cc1ccc(NC(=O)CSc2nn(-c3ccc(Cl)cc3)c(=S)s2)cc1S(=O)(=O)N(C)C | i | u | -33% | -5% | -16% | u | u | u | 3% | 12%
Cc1nnc(SCC(=O)N/N=C/c2cn(-c3ccccc3)nc2-c2ccccc2)n1-c1ccccc1 | u | 7.1µM* | -6% | u | 0% | u | u | -23% | u | 8%
NS(=O)(=O)c1ccc(NC(=S)Nc2ccn(Cc3cccc4ccccc34)n2)cc1 | i | 13µM* | -39% | u | -20% | u | 5.8µM* | -29% | u | -6%
COc1ccc(C2CC(c3ccccc3OC(C)=O)=NN2C(=O)/C=C/c2ccccc2)cc1OC (stereo not given) | i | 10µM* | -7% | -20% | -21% | u | 18µM* | -25% | u | 2%
Cc1ccc(NC(=O)Cn2nnc(-c3nc(-c4ccc(Cl)cc4)no3)c2N)cc1C | x | u | x | x | 3% | x | x | x | x | x
Cc1ccc2c(c1)nnn2C1CCN(CC(=O)Nc2ccccc2N2CCOCC2)CC1 | u | 10µM* | -28% | u | -48% | u | u | u | u | 10%
